± gives the standard deviation.
Each molecule was assayed on OVCAR-3-derived ovarian cancer stem-like cells (spheroids) (assay: cell growth relative to untreated control; higher = more growth (less inhibition)). Settings: 2.29 µM; 96 h.
In short: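 After trypsin dissociation, OVCAR-3 spheroid-derived stem-like cells were placed in ultra-low attachment 96-well plates at 50,000 cells/mL in stem cell medium and preincubated for 24 h. Treatment at 2.29 uM followed for 96 h at 37°C, 5% CO2, with 4 replicate wells per compound. A 4 h TOX8 resazurin fluorescence read (ex 560/em 590 nm) gave viability, from which percent growth relative to untreated wells was derived after blank subtraction and Grubbs outlier removal.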

Compound	cell growth [%]
C=C(Cl)C(Cl)(CBr)CCC(Br)C(C)(C)Cl (centres undefined)	70.7 ± 16
N#CC1=C(N)Oc2c(ccc3cccnc23)C1c1ccccc1 (centres undefined)	57.8 ± 17
COc1ccc(NC(=O)CC(=O)N2N=C(C)C(N=Nc3ccc(S(=O)(=O)c4ccc(N=NC5C(=O)N(C(=O)CC(=O)Nc6ccc(OC)cc6)N=C5C)cc4)cc3)C2=O)cc1 (centres undefined)	105 ± 30
O=C(N=Nc1c(O)[nH]c2c(Cl)cc(Cl)cc12)c1ccccc1O	93.1 ± 22
O=c1oc2cc(O)ccc2c2oc3cc(O)ccc3c12	124 ± 31
CN(C)c1cccc(F)c1C(=O)NC(=O)Nc1ccc(Cl)cc1	102 ± 28
Cn1cnc([N+](=O)[O-])c1Sc1nnnn1-c1ccccc1	92.6 ± 24
CCCN(CCC)C(=S)Sc1nc(C)nc(N2CCN(c3nc(C)nc(SC(=S)N(CCC)CCC)c3[N+](=O)[O-])CC2)c1[N+](=O)[O-]	107 ± 22
CCOc1cccc(/C=N/N=C2\C(=O)Nc3c(Cl)cc(Cl)cc32)c1O	85.4 ± 13
CC(=O)c1sc2[n+](c1C)C(=O)/C(=C\c1ccccc1Cl)S2	99.4 ± 17
CCCCCC/C=C\CCCCCCCCCc1cccc(OC)c1O	115 ± 69
O=C1C=CC(CC(=O)c2ccc3ccccc3c2)O1 (centres undefined)	112 ± 18
Cc1c2ccncc2c(C)c2c1sc1ccccc12	120 ± 13
CC(C)=CCC(OC(=O)C=C(C)C)C1=CC(=O)c2c(O)ccc(O)c2C1=O (centres undefined)	35 ± 16
O=C1c2ccccc2C(=O)c2nc(-c3ccccc3)c(-c3ccccc3)nc21	137 ± 51
CN(C)c1nc(=NCc2ccco2)ss1	93.7 ± 7
CC1OC1C(=O)C1(O)C(C)C(O)C23OC2(C(O)c2c(O)cccc2C3=O)C1O (centres undefined)	23.6 ± 6.9
CC1=CC(=C(c2ccc(N)cc2)c2ccc(N)cc2)C=CC1=N	50.4 ± 6.5
COc1ccc2nc3cc([N+](=O)[O-])ccc3c(NNc3ccccc3)c2c1	76.2 ± 22
O=C1Cc2c(-c3ccccc3)cc(-c3cccc(Cl)c3)nc2-c2ccccc2N1	99.6 ± 21

Compound	cell growth [%]
CN(C)c1ccc(/C=C2\Cc3ccccc3C2=O)cc1Br	169 ± 23
CN(C)CCNC(=O)c1cccc2[nH]c(-c3ccncc3)nc12	96.5 ± 22
CCCCCC(CN1CCOCC1)C(=O)/C=C/c1ccccc1 (centres undefined)	93 ± 29
C/C(=N\Nc1nc2ccccc2s1)c1ccncn1	30.8 ± 7.4
COc1c2c(c(OC)c3c1c(=O)c1ccccc1n3C)OCO2	97.8 ± 12
O=C(O)c1ccc(NC(c2ccccc2)c2ccc3cccnc3c2O)cc1 (centres undefined)	89.7 ± 46
O=C1C(Cl)=C(N2CCN(C3=C(Cl)C(=O)c4ccccc4C3=O)CC2)C(=O)c2ccccc21	52.1 ± 17
COc1cc(C[C@H]2c3cc(OC)c(OC)cc3CCN2C)c(Oc2cc3c(cc2OC)-c2c(OC)c(OC)cc4c2[C@H](C3)N(C)CC4)cc1OC	77.8 ± 11
O=C(ON=C1c2ccccc2C(Br)C(Br)c2ccccc21)c1ccccc1 (centres undefined)	107 ± 22
C=C(C)[C@@H]1CC[C@]2(C(=O)O)CC[C@]3(C)[C@H](CC[C@@H]4[C@@]5(C)CC[C@H](O)C(C)(C)[C@@H]5CC[C@]43C)[C@@H]12	76 ± 22
COc1ccc(/C=C/c2cc(O)cc(O[C@@H]3O[C@H](CO)[C@@H](O)[C@H](O)[C@H]3O)c2)cc1O	106 ± 26
C=C1CC[C@@H]2[C@](C)(CO)[C@H](O)CC[C@@]2(C)[C@@H]1C/C=C1/C(=O)OC[C@H]1O	119 ± 38
C=C(CN(C)C)C(=O)c1ccccc1Cl	84 ± 22
Nc1ccccc1N	88.4 ± 25
CCN(CC)CCNc1ccc(C)c2sc3ccccc3c(=O)c12	77.7 ± 26
COC1=CC(=O)c2c(ccc3ncnc(N)c23)C1=O	79.1 ± 20
NC1(C(=O)O)CCCC1	84.9 ± 15
COC(=O)c1c[nH]c2c1-c1cc(C(=O)OCc3ccccc3)n(S(=O)(=O)c3ccc(C)cc3)c1C(=O)C2=O	20.9 ± 3.5
C=C1C(=O)OC2CC1C(OC(C)=O)C/C(C)=C/CC/C(C)=C\CCC2(C)O (centres undefined)	48.5 ± 5.5

— the supplement of paper PMC3484114
